12-LOX inh = Primary qHTS assay for inhibitors of human arachidonate 12S-lipoxygenase (ALOX12): Round 2; Polyunsaturated fatty acid lipoxygenase ALOX12 (Homo sapiens), P18054; purified 12hLO, xylenol orange hydroperoxide absorbance; Potency, µM (highest dose often 108 µM), inactives show at the top dose activity change, negative = inhibition, actives largely listed as inhibitors; 580,000 compounds, 1.1% hits; AID 1671190, 2021; note: potency is the fitted concentration of half-maximal effect; % is set by controls: 0 for no effect and ±100 for the full control effect
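Purified human 12hLO at 150 nM in 25 mM Hepes, 0.01% Triton X-100, pH 7.0, preincubated 15 min at room temperature with compound. Reaction started with 40 uM arachidonic acid, 30 min at room temperature. Hydroperoxide measured by Fe-xylenol orange, 573/405 nm absorbance ratio.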
ERG-DNA inh = qHTS for Small Molecule Inhibitors of the ERG Ets/DNA interaction | Transcriptional regulator ERG (Homo sapiens), P11308 | fluorescence polarization, His-ERG Ets domain / labelled DNA | Potency, µM (titrated, usually from 76.9 µM), for inactives: top-dose FP activity, negative = inhibition, hits mostly inhibitors | 370,000 compounds, 0.028% hits | AID 624246, 2012; active = well fitted inhibition curve with a large enough effect in the polarisation, with a control signal flat; inconclusive = small, poorly fitted or top-dose-only effect, or effect the other way, or a change in a side signal; inactive = no such curve, though single readings can be large or run the other way; the % refers to the polarisation;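 note: polarization taken with two DNA probes labelled with fluorescein and Texas red; potency is the fitted concentration of half-maximal effect; % of control where 0% means no effect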
Target sequence (P11308 whole entry, looked up, the tested form may be a part): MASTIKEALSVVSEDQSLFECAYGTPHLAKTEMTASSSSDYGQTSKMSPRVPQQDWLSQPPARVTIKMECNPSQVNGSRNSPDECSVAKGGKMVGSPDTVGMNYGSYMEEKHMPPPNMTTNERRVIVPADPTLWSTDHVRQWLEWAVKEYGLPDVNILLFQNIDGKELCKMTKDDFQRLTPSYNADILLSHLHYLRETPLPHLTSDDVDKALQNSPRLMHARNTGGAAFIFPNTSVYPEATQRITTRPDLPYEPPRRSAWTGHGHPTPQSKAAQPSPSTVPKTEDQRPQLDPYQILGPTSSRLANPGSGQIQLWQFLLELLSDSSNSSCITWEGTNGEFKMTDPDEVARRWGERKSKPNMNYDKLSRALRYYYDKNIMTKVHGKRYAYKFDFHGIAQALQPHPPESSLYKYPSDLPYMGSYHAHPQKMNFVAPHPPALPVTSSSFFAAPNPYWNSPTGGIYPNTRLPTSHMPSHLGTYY
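His-tagged ERG Ets domain (1 uM in the protein solution; 300mM KCl, 50mM Tris-HCl, 1mM EDTA, 1mM DTT, pH 7.5) received compound, then a probe mix of 5 nM fluorescein-DNA and 100nM Texas-615-DNA. Fluorescence polarization was read for both dyes.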
A549 viability = Nrf2 qHTS screen for inhibitors: counterscreen for cytotoxicity | Potency, µM (highest dose often 46 µM), for inactives: at the top dose activity change, negative = cytotoxicity, actives largely listed as inhibitors | A549 ARE-Fluc cells, CellTiter-Fluor viability, 18-24 h | 390,000 compounds, 0.16% hits | AID 504648, 2011; note: potency is the fitted concentration of half-maximal effect; % is set by controls: 0 for no effect and ±100 for the full control effect
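Cytotoxicity counterscreen: CellTiter-Fluor fluorescence was measured in A549 ARE_Fluc cells after 18-24 h of compound exposure in a concentration series. The subsequent BugLite luminescent read reports ARE-luciferase activity.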
Nrf2 activator = qHTS of Nrf2 Activators. 410,000 compounds, 0.31% hits. AREc32 ARE-luciferase reporter (MCF7-derived line), luminescence, 24 h. Potency, µM (highest dose often 46.1 µM), for the others: at the highest dose activation, actives largely listed as activators; note: potency is the fitted concentration of half-maximal effect; % of control where 0% means no effect; nearly all actives have a fitted effect of over 65% in size
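AREc32 cells carrying an ARE-driven firefly luciferase, 1000 cells/well in OPTI-MEM with 5% FBS, dosed after overnight attachment and incubated 24 hr at 37 deg C. Steady-Glo luminescence read after 30 min at RT.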
Nrf2 block = Nrf2 qHTS screen for inhibitors; A549 ARE-Fluc reporter, luciferase luminescence, 18-24 h; 360,000 compounds, 2.1% hits; AID 504444, 2011; Potency, µM (series often up to 46 µM), without a hit: at the top dose activity change, negative = inhibition, most hits filed as inhibitors; note: potency is the fitted concentration of half-maximal effect; % is set by controls: 0 for no effect and ±100 for the full control effect; nearly all actives have a fitted effect of over 60% in size
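Nrf2 activity is the BugLite luminescence, read 15 min after reagent at room temperature, following CellTiter-Fluor cytotoxicity readout (30 min, 37C). Compound titrations were applied for 18-24 h to 5000 A549 ARE_Fluc cells/well in 5% FBS OPTI-MEM.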
LDHA block = qHTS assay for inhibitors of human lactate dehydrogenase; L-lactate dehydrogenase A chain (Homo sapiens), P00338; purified LDHA, NADH/diaphorase-resazurin fluorescence; stronger effect = lower value; activity change, % (values are at about 110 or 230 µM); 480,000 compounds, 0.15% hits; in the data active = activity change below about -30%; inconclusive = mostly about -25% to -30%;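 note: plate controls were DMSO wells for no effect and wells without enzyme for full effect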
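Resorufin fluorescence (ex540/em590), read at 0 and 20 min after diaphorase/resazurin addition, reports the NADH left after a 5 min room-temperature reaction of 2 nM human LDH5 with 0.06 mM NADH and 0.2 mM pyruvate.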
* marks the source's active call; other numbers are inactive results; i = inactive; ? = inconclusive; / = not tested or not shown; [ ] = remark or other dose. Most compounds without a hit are left out; they make up all but 2.7% or so of the library. Unless noted, calls come from the whole dose curve; as a rule, active = well fitted curve in the direction sought with a large enough effect; inconclusive = small, poorly fitted or top-dose-only effect, or another doubt; inactive = no such curve, though single readings can be large; an effect the other way counts as inactive or inconclusive.

SMILES | 12-LOX inh | ERG-DNA inh | A549 viability | Nrf2 activator | Nrf2 block | LDHA block
Cc1nc(-c2ccc(Cl)cc2)sc1C(=O)N1CCN(Cc2ccc(C#N)cc2)CC1 | -10% | / | / | / | / | -8
CC1(C)C2CC=C(/C=N/NC(=S)Nc3ccc(SC(F)F)cc3)C1C2 (stereo not drawn) | 32µM* | / | / | / | / | -4
O=C(/C=C/c1cccc([N+](=O)[O-])c1)N1CCOCC1 | -16% | 5% | 2% | 13µM* | 12% | -8
NC(N)=NCc1ccco1 | -8% | / | / | / | / | -3
COC(=O)Nc1ccc(S(=O)(=O)N2CCCc3ccccc32)cc1 | 0% | -12% | -18% | 0% | 8% | -2
Oc1c(C=Nc2ccccc2)sc2ccccc12 | ? | 1% | -4% | 14µM* | ? | -8
CC1CCN(C(=O)c2noc3c2CC(C(C)(C)C)CC3)CC1 (stereo not drawn) | -13% | / | / | / | / | 5
Oc1ccc(C=NNC(=S)Nc2ccc(F)cc2)c(O)c1 | 40µM* | -3% | -27% | 2% | 18% | 0
CCOc1ccccc1C(=S)NC1CCCCC1 | ? | 2% | -7% | -1% | -2% | -3
O=C(Cc1ccccc1)NC(=S)Nc1ccc(OC(F)F)cc1 | 35µM* | 3% | 13% | 2%[9.22 µM] | 12% | -4
O=C(/C=C/C=C/c1ccccc1)c1ccco1 | ? | -15% | -2% | 11µM* | 29% | -3
CCOC(=O)N1CCN(C(=O)c2ccc(NS(=O)(=O)c3ccc(F)cc3)cc2)CC1 | 3% | -3% | -2% | -1% | 16µM* | -1
CC(=O)c1cnn(-c2cc(Nc3ccc(F)cc3F)nc(C)n2)c1C | ? | / | / | / | / | -1
CCN(CC)S(=O)(=O)c1cccc(NC(=O)C2CC(=O)N(c3ccc4c(c3)OCCO4)C2)c1 (stereo not drawn) | -11% | 3% | -14% | 0% | 23µM* | 6
CNS(=O)(=O)c1ccc(NC(=O)c2csc(C)c2)cc1 | ? | -2% | 7% | 27% | ? | 0
Cc1ccc(-c2nnn(Cc3cc(Cl)c4c(c3)OCCCO4)n2)cc1 | ? | / | / | / | / | 2
CN1CCN(c2ccc(-c3noc([C@@H]4CCCN4C4CCCCC4)n3)cn2)CC1 | 19%[176 µM] | / | / | / | / | /
CCCC1CCC(c2ccc(C(=O)Oc3cncc(Cl)c3)cc2)CC1 (stereo not drawn) | ? | / | / | / | / | -9
Cc1cccc(N/N=C/c2ccc(C)s2)c1 | -24% | -1% | -1% | 0% | ? | -1
CC(=O)c1cccc(Nc2nc(-c3sc(C)nc3C)cs2)c1 | 0% | 4% | -16% | 6% | 23µM* | -6
COc1ccc(S(=O)(=O)N2CCN(C(=O)C3=Cc4cc(Cl)ccc4OC3)CC2)cc1OC | -14% | / | / | / | / | 11
CCc1nnc(NC(=O)CCC(=O)N2CCN(Cc3ccc(Cl)cc3)CC2)s1 | 0% | -5% | -15% | 0% | 23µM* | -8
CCn1ccc(C(=O)Nc2ccc(S(=O)(=O)Nc3ccccc3OC)cc2)n1 | 41% | 3% | -12% | 2% | 15µM* | -3
Cn1cccc1/C=N/N1CCN(Cc2cccc3ccccc23)CC1 | 18µM* | 7% | 1% | 0% | 0% | 4
O=C(N/N=C/c1c(Cl)cccc1Cl)c1ccccc1F | -9% | -6% | 7% | 5µM* | ? | -4
Cc1ccccc1N1CCN(CCC(=O)Nc2ccc(F)cc2)CC1 | 18µM* | 3% | -6% | 0% | -10% | 0
O=S(=O)(Nc1ccccc1Sc1nncs1)C1=Cc2ccccc2CC1 | ? | / | / | / | / | 7

Source: PubChem (National Center for Advancing Translational Sciences (NCATS))
